# Assay results: PubChem BioAssay (Tox21)
# Values without a mark were called inactive. Where a call stands in place of a potency, no number is given. Activity calls are given as the source filed them. Unless noted, calls follow the shape of the dose curve; as a rule, active = well fitted curve in the direction sought with a large enough effect in the repeat runs; inconclusive = weak or mixed curves; inactive = no such curve, though single readings can be large; an effect the other way counts as inactive or inconclusive.
# Legend:
# [1] = qHTS assay to identify small molecule antagonists of the thyroid receptor (TR) signaling pathway (AID 743065); also: nearly all actives have a fitted effect of over 55% in size; also: potency is read from the fitted curve at half-maximal effect; as to activity, negative = inhibition: series mostly up to about 70 µM
# Procedure, shortened: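 Antagonism measured as loss of luciferase signal in GH3 cells stably carrying a TRE-luciferase reporter, co-treated with compound and T3 (1 nM final) for 23.5 h at 37 C. Viability was read in the same well by CellTiter-Fluor.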
# [2] = tested on: thyroid hormone receptor (rat, GH3 cells); assay: qHTS assay to identify small molecule agonists of the thyroid receptor (TR) signaling pathway (AID 743066; calls by dose curve)
# [3] = target: Estrogen receptor (Homo sapiens) (UniProt P03372); assay: qHTS assay to identify small molecule antagonists of the estrogen receptor alpha (ER-alpha) signaling pathway (AID 743069; active = well fitted curve in the direction sought with a large enough effect in the signal ratio in the repeat runs, not every such curve was filed as active; inconclusive = weak or mixed curves, or effect the other way; inactive = no such curve, though single readings can be large or run the other way; the % refers to the signal ratio; also: potency is read from the fitted curve at half-maximal effect)
# Chain of Estrogen receptor (Homo sapiens) (P03372 whole entry, looked up): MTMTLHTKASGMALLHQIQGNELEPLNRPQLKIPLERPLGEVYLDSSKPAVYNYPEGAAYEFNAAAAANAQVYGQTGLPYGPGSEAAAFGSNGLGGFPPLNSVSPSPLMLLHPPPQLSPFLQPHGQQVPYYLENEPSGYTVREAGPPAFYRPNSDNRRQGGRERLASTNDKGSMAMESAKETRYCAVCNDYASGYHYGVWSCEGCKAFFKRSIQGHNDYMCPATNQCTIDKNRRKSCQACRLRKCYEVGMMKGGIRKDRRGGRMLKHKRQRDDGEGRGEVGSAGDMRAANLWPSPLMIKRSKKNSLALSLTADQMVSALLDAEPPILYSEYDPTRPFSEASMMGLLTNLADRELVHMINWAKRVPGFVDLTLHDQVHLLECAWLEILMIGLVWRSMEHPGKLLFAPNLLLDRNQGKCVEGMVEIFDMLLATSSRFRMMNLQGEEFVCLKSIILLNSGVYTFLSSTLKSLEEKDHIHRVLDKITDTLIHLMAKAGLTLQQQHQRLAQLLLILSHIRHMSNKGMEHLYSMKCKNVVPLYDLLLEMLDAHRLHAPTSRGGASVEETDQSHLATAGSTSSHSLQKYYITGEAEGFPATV
# Procedure, shortened: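 Compound effects are measured against 17beta-estradiol stimulation in HEK293 cells with a UAS-controlled beta-lactamase reporter for ER-alpha. Exposure lasts 18 hr at 37C; LiveBLAzer B/G FRET substrate follows for 2 hr at room temperature.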
# [4] = qHTS assay to identify small molecule antagonists of the estrogen receptor alpha (ER-alpha) signaling pathway - cell viability counter screen (AID 743074; calls by dose curve;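 also: HEK293 cells carrying ER-alpha-UAS-bla reporter stimulated with 17beta-estradiol; nearly all actives have a fitted effect of over 45% in size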; also: potency is read from the fitted curve at half-maximal effect)
# [5] = target: Estrogen receptor (Homo sapiens) (UniProt P03372); assay: qHTS assay to identify small molecule agonists of the estrogen receptor alpha (ER-alpha) signaling pathway (AID 743075; calls by dose curve; also: potency is read from the fitted curve at half-maximal effect)
# [6] = target: Estrogen receptor (Homo sapiens) (UniProt P03372); assay: qHTS assay to identify small molecule agonists of the estrogen receptor alpha (ER-alpha) signaling pathway using the BG1 cell line (AID 743079); also: nearly all actives have a fitted effect of over 20% in size; also: potency is read from the fitted curve at half-maximal effect
# [7] = qHTS assay to identify small molecule antagonists of the estrogen receptor alpha (ER-alpha) signaling pathway using the BG1 cell line - cell viability counter screen (AID 743081);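 also: compound given together with 17beta-estradiol as the ER stimulus; series mostly up to about 70 µM; nearly all actives have a fitted effect of over 45% in size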
# Aromatase (Homo sapiens) = Aromatase (Homo sapiens) (UniProt P11511); assay: qHTS assay to identify aromatase inhibitors (AID 743083); also: nearly all actives have a fitted effect of over 55% in size; also: potency is read from the fitted curve at half-maximal effect; as to activity, negative = inhibition: series mostly up to about 70 µM
# Chain of Aromatase (Homo sapiens) (P11511 whole entry, looked up): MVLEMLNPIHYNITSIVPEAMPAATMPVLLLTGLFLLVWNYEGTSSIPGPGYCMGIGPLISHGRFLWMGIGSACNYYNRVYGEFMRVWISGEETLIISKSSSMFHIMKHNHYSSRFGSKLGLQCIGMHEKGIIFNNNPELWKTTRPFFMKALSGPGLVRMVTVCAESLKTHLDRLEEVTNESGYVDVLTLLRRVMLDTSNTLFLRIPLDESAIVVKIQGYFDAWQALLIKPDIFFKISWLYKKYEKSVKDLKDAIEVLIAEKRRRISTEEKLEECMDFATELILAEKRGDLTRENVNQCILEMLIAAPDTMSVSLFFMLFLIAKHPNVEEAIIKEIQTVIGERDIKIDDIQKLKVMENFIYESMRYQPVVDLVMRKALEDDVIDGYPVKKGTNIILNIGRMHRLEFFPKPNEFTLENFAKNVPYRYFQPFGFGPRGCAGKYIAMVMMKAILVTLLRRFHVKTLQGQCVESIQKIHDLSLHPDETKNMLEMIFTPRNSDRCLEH
# [8] = qHTS assay to identify small molecule antagonists of the estrogen receptor alpha (ER-alpha) signaling pathway using the BG1 cell line (AID 743080; calls by dose curve;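 also: BG1 cells stimulated with 17beta-estradiol alongside compound; nearly all actives have a fitted effect of over 25% in size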; also: potency is read from the fitted curve at half-maximal effect)
# Procedure, shortened: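 BG1-Luc-4E2 cells (endogenous full-length ER-alpha, stable 4×ERE-luciferase) were starved 5 days in phenol-red-free medium with 10% charcoal-stripped FBS, plated 24 h, then given compound plus 17beta-estradiol for 21.5 h at 37 C; ONE-Glo luminescence read after 30 min.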
smiles,measurement,setting,value
COc1ccc(C(=O)NCc2ccc(OCCN(C)C)cc2)cc1OC,Potency,[1],inactive
same,Potency,[2],inactive
same,Potency,[3],inactive
same,Potency,[4],inactive
same,Potency,[5],inactive
same,Potency,[6],inactive
same,Potency,[7],inactive
same,Potency,Aromatase (Homo sapiens),inactive
CCNc1nc(N)nc(Cl)n1,Potency,[1],inactive
same,Potency,[4],inactive
same,Potency,[7],inactive
CCCC(=O)OC(=O)CCC,Potency,[1],inactive
same,Potency,[2],inactive
same,Potency,[7],inactive
same,Potency,Aromatase (Homo sapiens),inactive
NC(=O)c1ccccc1[N+](=O)[O-],Potency,[1],inactive
same,Potency,[2],inactive
same,Potency,[3],inactive
same,Potency,[4],inactive
same,Potency,[5],inactive
same,Potency,[6],inactive
same,Potency,[8],inactive
same,Potency,[7],inactive
same,Potency,Aromatase (Homo sapiens),inactive
CC[C@@H](CO)NCCN[C@@H](CC)CO,Potency,[4],inactive
same,Potency,[7],inactive
same,Potency,Aromatase (Homo sapiens),inactive
CC1=CC[C@@H]2C[C@H]1C2(C)C,Potency,[1],inactive
same,activation,[2],0.116% [at 18 µM]
same,"activity, negative = inhibition",[3],12.8% [at 15 µM]
same,"activity, negative = cytotoxicity",[4],-16.5% [at 15 µM]
same,activation,[5],-0.944% [at 14.9 µM]
same,Potency,[6],inactive
same,Potency,[8],inactive
same,Potency,[7],inactive
same,Potency,Aromatase (Homo sapiens),inactive
CSCC[C@H](NC(=O)[C@H](Cc1c[nH]c2ccccc12)NC(=O)CCNC(=O)OC(C)(C)C)C(=O)N[C@@H](CC(=O)O)C(=O)N[C@@H](Cc1ccccc1)C(N)=O,Potency,[3],inactive
same,Potency,[4],inactive
same,Potency,[5],inactive
same,Potency,[6],inactive
same,Potency,[8],inactive
same,Potency,Aromatase (Homo sapiens),inactive
CC(C)(C)CCCCCCOC(=O)c1ccccc1C(=O)OCCCCCCC(C)(C)C,Potency,[1],inactive
same,Potency,[3],inactive
same,Potency,[5],inactive
same,Potency,[6],inactive
same,Potency,[8],inactive
same,Potency,[7],inactive
same,Potency,Aromatase (Homo sapiens),inactive
CCCc1nc2c(C)cc(-c3nc4ccccc4n3C)cc2n1Cc1ccc(-c2ccccc2C(=O)O)cc1,Potency,[2],inactive
same,Potency,[4],inactive
same,Potency,[5],inactive
same,Potency,[6],inactive
same,Potency,[8],inactive
same,Potency,[7],inactive
same,Potency,Aromatase (Homo sapiens),inactive
CC1C(C)(C)C2=C(C(=O)CCC2)C1(C)C (centres undefined),Potency,[1],inactive
same,Potency,[2],inactive
same,Potency,[3],inactive
same,Potency,[4],inactive
same,Potency,[5],inactive
same,Potency,[6],inactive
same,Potency,[8],inactive
same,Potency,[7],inactive
same,Potency,Aromatase (Homo sapiens),inactive
COc1cc(OC)c2ccc(=O)oc2c1,Potency,[1],inactive
same,Potency,[2],inactive
same,Potency,[3],inactive
same,Potency,[4],inactive
same,Potency,[5],inactive
same,Potency,[6],inactive
same,Potency,[8],inactive
same,Potency,Aromatase (Homo sapiens),inactive
CCCCCCCC/C=C\CCCCCCCC(=O)OCCO,Potency,[2],inactive
same,Potency,[3],inactive
same,Potency,[4],inactive
same,Potency,[5],inactive
same,Potency,[6],inactive
same,Potency,[8],inactive
same,Potency,[7],inactive
same,Potency,Aromatase (Homo sapiens),inactive
CN=C(N)NC(=O)Nc1c(C)cccc1C,Potency,[3],inactive
same,Potency,[4],inactive
same,Potency,[5],inactive
same,Potency,[6],inactive
same,Potency,[8],inactive
same,Potency,Aromatase (Homo sapiens),inactive
CCCCCc1ccco1,Potency,[2],inactive
same,Potency,[4],inactive
same,Potency,[7],inactive
same,Potency,Aromatase (Homo sapiens),inactive
Nc1ccn([C@H]2CS[C@@H](CO)O2)c(=O)n1,Potency,[4],inactive
same,Potency,[7],inactive
same,Potency,Aromatase (Homo sapiens),inactive
O=C1c2ccccc2C(=O)c2c(O)ccc(O)c21,Potency,[2],inactive
same,Potency,[4],inactive
O=S(=O)(O)CO,Potency,[1],inactive
same,Potency,[2],inactive
same,Potency,[4],inactive
same,Potency,[7],inactive
same,Potency,Aromatase (Homo sapiens),inactive
CC(=O)c1ccc[nH]1,Potency,[1],inactive
same,Potency,[2],inactive
same,Potency,[3],inactive
same,Potency,[4],inactive
same,Potency,[5],inactive
same,Potency,[6],inactive
same,Potency,[8],inactive
same,Potency,[7],inactive
same,Potency,Aromatase (Homo sapiens),inactive
CCc1ccc(C)cc1,Potency,[1],inactive
same,Potency,[2],inactive
same,Potency,[4],inactive
same,Potency,[7],inactive
same,Potency,Aromatase (Homo sapiens),inactive
Cc1ccc2c(c1[N+](=O)[O-])C(=O)c1ccccc1C2=O,Potency,[2],inactive
same,Potency,[4],inactive
same,Potency,[5],inactive
same,Potency,[6],3.78 µM (active)
same,Potency,[7],inactive
same,Potency,Aromatase (Homo sapiens),inactive
Cc1ccc2nc(N)[nH]c(=O)c2c1Sc1ccncc1,Potency,[1],8.41 µM (active)
same,Potency,[2],inactive
same,Potency,[4],3.01 µM (active)
same,Potency,[7],inactive
same,Potency,Aromatase (Homo sapiens),9.44 µM (active)
O=C(c1ccccc1)c1ccc(O)cc1,Potency,[1],inactive
same,Potency,[2],inactive
same,Potency,[4],inactive
same,Potency,[6],9.8 µM (active)
same,Potency,[7],inactive
same,Potency,Aromatase (Homo sapiens),inactive
CCN(CC)C(=O)N1CCN(C)CC1,Potency,[4],inactive
same,Potency,[7],inactive
same,Potency,Aromatase (Homo sapiens),inactive
CCCCCCCCCCCSCC(=O)O,Potency,[3],54.9 µM [inconclusive] (active)
same,Potency,[4],inactive
same,Potency,[5],inactive
same,Potency,[8],inactive
same,Potency,[7],inactive
same,Potency,Aromatase (Homo sapiens),inactive
Cc1ccc(N(CC2=NCCN2)c2cccc(O)c2)cc1,Potency,[2],inactive
same,Potency,[3],inactive
same,Potency,[4],inactive
same,Potency,[5],inactive
same,Potency,[8],inactive
same,Potency,[7],inactive
same,Potency,Aromatase (Homo sapiens),inactive
Oc1ccc2c(c1)Cc1ccccc1-2,Potency,[2],inactive
same,Potency,[4],inactive
same,Potency,[5],24.5 µM [activator] (active)
same,Potency,[6],13.7 µM (active)
same,Potency,[7],inactive
same,Potency,Aromatase (Homo sapiens),inactive
CCCCC[C@H](O)/C=C/[C@H]1[C@H](O)CC(=O)[C@@H]1C/C=C\CCCC(=O)O,Potency,[2],inactive
same,Potency,[4],inactive
same,Potency,Aromatase (Homo sapiens),inactive
O=C1[C@@H]2[C@H]3CC[C@H](C3)[C@@H]2C(=O)N1CCCCN1CCN(c2ncccn2)CC1,Potency,[3],inactive
same,Potency,[4],inactive
same,Potency,[5],inactive
same,Potency,[6],inactive
same,Potency,[8],inactive
same,Potency,[7],inactive
same,Potency,Aromatase (Homo sapiens),inactive
O=C(O)CCC(=O)c1ccc(-c2ccccc2)cc1,Potency,[4],inactive
same,Potency,[7],inactive
same,Potency,Aromatase (Homo sapiens),inactive
C1CCCCC1,Potency,[1],inactive
same,Potency,[2],inactive
same,Potency,[4],inactive
same,Potency,[7],inactive
same,Potency,Aromatase (Homo sapiens),inactive
COc1ccc(C2C(=O)c3ccccc3C2=O)cc1,Potency,[1],inactive
same,Potency,[2],inactive
same,Potency,[3],inactive
same,Potency,[4],inactive
same,Potency,[5],inactive
same,Potency,[6],23.7 µM (active)
same,Potency,[8],inactive
same,Potency,[7],inactive
same,Potency,Aromatase (Homo sapiens),inactive
CC(=O)OCC(C)C,Potency,[5],inactive
same,Potency,[7],inactive
same,Potency,Aromatase (Homo sapiens),inactive
COc1ccc(/C=C/C(=O)c2ccc(OC)cc2OC)cc1,Potency,[1],26.6 µM (active)
same,Potency,[2],inactive
same,Potency,[4],inactive
same,Potency,[7],inactive
same,Potency,Aromatase (Homo sapiens),inactive
CCCCCCCC(=O)Oc1c(Br)cc(C#N)cc1Br,Potency,[2],inactive
same,Potency,[5],inactive
same,Potency,[8],60.9 µM (active)
same,Potency,[7],inactive
same,Potency,Aromatase (Homo sapiens),60.9 µM (active)
